# HCMV antiviral – blocks human cytomegalovirus replication; HFF cells, HCMV-luciferase reporter, 72 h; stronger effect = lower value; 410,000 tested, 4.5% active; AID 1259415; activity change, negative = inhibition, % at 57.5 µM; in the data active = activity change below about -60%; inconclusive = no clear call, values can overlap the other calls; inactive = above about -39%
#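 After 16 h attachment at 37C, HFF cells received test compound and HCMV-luciferase (1 PFU/cell); reporter luminescence read 72 h later, data normalized against buffer-only and known inhibitor Salinomycin.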
# LASV entry inh – blocks Lassa virus binding to or entry into cells. Lassa virus pseudotype entry inhibition, cell reporter. Potency, µM (doses to about 37.9 µM), without a hit: at the top dose activity change, negative = inhibition, hits mostly inhibitors. 300,000 tested, 1.2% active. AID 540256; calls by dose curve; tested in HEK293 cells; note: potency is the fitted concentration of half-maximal effect; nearly all actives have a fitted effect of over 50% in size
# Marburg entry inh – blocks Marburg virus binding to or entry into cells. Marburg virus pseudotyped entry inhibition, cell reporter. Potency, µM (top dose mostly 37.8 µM), inactives show top-dose activity change, negative = inhibition, most hits filed as inhibitors. 300,000 tested, 1.8% active. AID 540276; calls by dose curve; tested in HEK293 cells; note: potency is the fitted concentration of half-maximal effect
# VACV mCherry inh – inhibitors of vaccinia virus infection (mCherry reporter signal). Vaccinia virus mCherry reporter infection, fluorescence. Potency, µM (top dose mostly 36.5 µM), inactives show at the highest dose activity change, negative = inhibition, usual class: inhibitors. 310,000 tested, 0.63% active; calls by dose curve; tested in A549 cells; note: potency is the fitted concentration of half-maximal effect; nearly all actives have a fitted effect of over 35% in size
# Vaccinia Venus – inhibitors of vaccinia virus (Venus reporter); 330,000 tested, 0.46% active; Vaccinia virus Venus reporter expression, fluorescence; Potency, µM (doses to about 36.5 µM), for the others: top-dose activity change, negative = inhibition, most hits filed as inhibitors; calls by dose curve; tested in A549 cells; note: potency is the fitted concentration of half-maximal effect; nearly all actives have a fitted effect of over 30% in size
# HCV inh – HCV inhibition. Huh7.5.1 HCVcc-Cre infection, luciferase reporter, 44 h. Potency, µM (series often up to 41.8 µM), for inactives: at the top dose activity change, negative = inhibition, actives largely listed as inhibitors. 340,000 tested, 3.4% active. AID 651820; active = well fitted inhibition curve with a large enough effect; inconclusive = small, poorly fitted or top-dose-only effect, or another doubt; inactive = no such curve, though single readings can be large or run the other way; note: potency is the fitted concentration of half-maximal effect
#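 Infectious HCV cell culture screen: compound-treated cells (1,000/well, pre-plated 4 h) are infected with HCVcc-Cre at roughly 0.5 moi and grown 44 h. Infection is quantified by luciferase signal after 15 min substrate incubation at room temperature.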
# The depositor's hits bear a star; i = inactive; ? = inconclusive; . = no result shown; ! = repeats disagree; [ ] = another dose, or the depositor's remark. In the library only some 7.8% were active in any assay of this set; here they are far more common. % is set by controls: 0 for no effect and ±100 for the full control effect.
SMILES,HCMV antiviral,LASV entry inh,Marburg entry inh,VACV mCherry inh,Vaccinia Venus,HCV inh
Cc1ccc(C)c(CSC2=NC(C)(C)Nc3ccccc32)c1,?,?,.,-6.0%,-1.5%,.
COC(=O)c1ccccc1NC(=O)NCCc1c(C)nn(C)c1C,-9.2,-3.9%[46.1 µM],.,-11.9%,-3.1%,.
COc1ccc(-n2cc(-c3ccc(OC(F)F)cc3)[n+]3c2CCCCC3)cc1,-84.9*,.,.,.,.,-23.3%
Cc1cc(C)c(O)c(-c2n[nH]c3c2C(c2cccc(O)c2)N(Cc2ccco2)C3=O)c1 (stereo not drawn),-28.0,.,.,10µM*,?,11.2µM*
COC(=O)c1cc2ccccc2c(-c2c(OC)c(C(=O)OC)cc3ccccc23)c1OC,?,?,6.51µM*,?,-17.6%,10µM*
C#CCN1C=CC(=O)[C@@H](O)[C@H]1c1ccccc1Br,-12.2,.,.,-15.8%,3.3%,5.62µM*
C[C@]12CCC3C(CC[C@H]4C[C@H](O)CC[C@]34C)C1C[C@@H](O)[C@@H]2O (stereo partly drawn),-19.8,-15.4%[46.1 µM],10.8%[46.1 µM],i,-1.0%,-0.5%
Cc1ccc(-c2csc3ncnc(N4CCN(C(=O)c5ccco5)CC4)c23)cc1,-10.3,?,-30.3%,-2.7%,-14.8%,?
C=CC[C@H](CC(=O)N(CCO)Cc1ccccc1)C(=O)N[C@H](COC(=O)[C@@H](CC=C)CC(=O)OC(C)(C)C)Cc1ccccc1,29.4,.,.,-0.9%,?,?
CC(C)CN1CCNC(=O)C1CC(=O)NCCc1cnn(-c2ccccc2)c1 (stereo not drawn),-1.7,9.7%,9.4%[46.1 µM],-0.4%,-4.5%,-4.7%
CCN(CC)S(=O)(=O)c1ccc(NC(=O)c2ccc(N(C)S(C)(=O)=O)cc2)cc1,-66.5*,?,-52.8%,.,?,4.47µM*
COc1ccc(OC)c(S(=O)(=O)N(C)CC(=O)N2CCN(c3ccc(F)cc3)CC2)c1,48.2,-15.7%,-10.4%,?,-3.6%,13.5%
COc1cccc(N2CCN(C(=O)CN3CCSc4ccccc43)CC2)c1,-8.7,-29.1%[46.1 µM],.,-8.8%,5.2%,.
CCOc1ccc(C(=O)N2CCC(C(=O)c3ccc4c(c3)OCCO4)CC2)cc1,?,-19.7%,-16.2%,.,.,10µM*
COc1cccc(CNC(=O)Nc2ccc3c(c2)N(C)C(=O)c2ccccc2S3)c1,?,-17.4%[46.1 µM],-5.5%[46.1 µM],-21.3%,-26.5%,.
COc1ccc(-c2csc(NC(=O)c3ccccc3NS(=O)(=O)c3ccc(F)c(F)c3)n2)cc1,-99.7*,3.66µM*,2.31µM*,?,?,2.82µM*
Cc1ccc(S(=O)(=O)CCSC(=N)N)cc1,-39.6,?,?,?,?,10µM*
CCCN(CCC)CC(O)Cn1c2ccccc2c2ccccc21 (stereo not drawn),-29.0,-9.4%[46.1 µM],7.08µM*,-4.5%,-6.8%,?
CCOC(=O)c1noc2ncnc(N3CCN(c4cccc(Cl)c4)CC3)c12,-16.7,-3.3%[46.1 µM],.,-8.6%,4.4%,.
C1=C(CCNc2ncnc3c2[nH]c2ccccc23)CCCC1,-90.5*,?,?,?,?,1.12µM*
CCOc1ccccc1NC(=O)CSc1nc2cc(O)ccc2c(=O)n1-c1ccc(OC)c(OC)c1,-71.8*,.,.,.,.,11.2µM*
COC(=O)c1c(-c2ccc3ccccc3c2)csc1NC(=O)Cc1ccc(OC)c(OC)c1,-83.2*,?,?,.,?,?
Cc1ccccc1NS(=O)(=O)c1ccc(C(=O)NCC(c2ccco2)N(C)C)cc1 (stereo not drawn),-16.6,-1.5%,-18.1%,-5.2%,-18.4%,-7.6%
O=Cc1cn(Cc2ccc(F)cc2)c2ccccc12,-1.3,?,?,-8.8%,-21.7%,26.2%
CCC(CC)C(=O)Nc1cc(-c2cn3cccnc3n2)ccc1OC,0.2,9.0%[46.1 µM],.,-1.0%,-8.3%,.
CCOC(=O)Nc1ccc2c(C)cc(=O)oc2c1,163.7,?,7.1%,.,.,-5.1%
Cc1ccc(S(=O)(=O)N(C)c2ccc(OCC(=O)Nc3ccc(S(C)(=O)=O)cc3)cc2)cc1,-7.9,?,-0.4%,-9.7%,-26.4%,?
CN1CCc2c(c3ccccc3n2Cc2ccccc2)C1,-38.3,.,.,28.2µM*!,12.6µM*!,-27.9%
COc1ccc2oc(=O)c(C(=O)Nc3cccc(C(=O)O)c3)cc2c1,107.1,3.8%[46.1 µM],2.82µM*,-1.7%,9.9%,.
Cc1[nH]c2ccccc2c1/C=N/NC(=O)c1cc(-c2ccncc2)nc2ccccc12,8.4,.,.,.,.,10µM*

# Screening results (PubChem BioAssay)
